# Of roughly 7,900 targets only a part is listed; those with a hit were picked by preference. About 0.6% of all pairs of compound and target were hits. A number with no mark means an inactive call.
# What was measured:
# Test in all cases: log2 fold change, soluble protein after heating vs DMSO (PISA); higher = thermal stabilisation; K562 cells, 10 uM, 30 min; active = over 0.2 and 3.5 SD of the protein, either way, in both replicates (recomputed)
# [1] = compound: CC1=C(C=C(C=C1)NC(=O)C2=CC(=CC=C2)C(C)(C)C#N)NC3=CC4=C(C=C3)N=CN(C4=O)C
# How it was run: (§1)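 Thermal stability values are relative to control samples and come from duplicates. They are expressed as log2 fold changes. For measurement, K562 cells (2×10^6 cells/mL) received 10 μM compound for 30 min, and aliquots were heated for 3 min over 48°C-58°C, pooled, and extracted at 4°C in PBS with 0.5% NP-40. Soluble protein, the supernatant after 21,000xg for 90 min, was quantified by TMTpro 16plex LC-MS/MS with equalised channel sums.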
# [2] = compound: CC1=C(C=C(C=C1)NC(=O)C2=CC(=CC=C2)N(C)C)NC(=O)C3=CC=C(C=C3)O
# How it was run: as §1
# [3] = compound: CC1=CC=C(C=C1)SC2=C3C=C(SC3=CN=C2)C(=O)N
# How it was run: as §1
# [4] = compound: CC1=NC(=CC=C1)C2=C(N=C(N2)C(C)(C)C)C3=CC4=NC=CN=C4C=C3
# How it was run: as §1
# Nexturastat A = compound: CCCCN(Cc1ccc(C(=O)NO)cc1)C(=O)Nc1ccccc1 [Nexturastat A]
# How it was run: as §1
# vemurafenib = compound: CCCS(=O)(=O)Nc1ccc(F)c(C(=O)c2c[nH]c3ncc(-c4ccc(Cl)cc4)cc23)c1F [vemurafenib]
# How it was run: as §1
# [5] = compound: CCCS(=O)(=O)Nc1ccc(F)c(C(=O)c2c[nH]c3ncc(Cl)cc23)c1F
# How it was run: as §1
# [6] = compound: CCCc1cc(C)[nH]c(=O)c1CNC(=O)c1cc(-c2ccnc(N3CCN(C)CC3)c2)cc2c1cnn2C(C)C
# How it was run: as §1
# givinostat = compound: CCN(CC)Cc1ccc2cc(COC(=O)Nc3ccc(C(=O)NO)cc3)ccc2c1 [givinostat]
# How it was run: as §1
# barasertib = compound: CCN(CCCOc1ccc2c(Nc3cc(CC(=O)Nc4cccc(F)c4)[nH]n3)ncnc2c1)CCOP(=O)(O)O [barasertib]
# How it was run: as §1
# [7] = compound: CC[C@@H]1C(=O)N(C)c2cnc(Nc3ccc(C(=O)NC4CCN(C)CC4)cc3OC)nc2N1C1CCCC1
# How it was run: as §1
# volasertib = compound: CC[C@@H]1C(=O)N(C)c2cnc(Nc3ccc(C(=O)N[C@H]4CC[C@H](N5CCN(CC6CC6)CC5)CC4)cc3OC)nc2N1C(C)C [volasertib]
# How it was run: as §1
# [8] = compound: CC[C@H](C)N1C=C(C2=C(C=C(C=C21)C3=CN=C(C=C3)N4CCNCC4)C(=O)NCC5=C(C=C(NC5=O)C)C)C
# How it was run: as §1
# epoxomicin = compound: CC[C@H](C)[C@@H](C(=O)N[C@@H]([C@@H](C)O)C(=O)N[C@@H](CC(C)C)C(=O)[C@]1(CO1)C)NC(=O)[C@H]([C@@H](C)CC)N(C)C(=O)C [epoxomicin]
# How it was run: as §1
# [9] = compound: CCn1c(C(=O)N(C2CC2)C2CC2)cc2c3c(ncn3C)c(Nc3cc(C)n(C)n3)nc21
# How it was run: as §1
# [10] = compound: CCn1cc(-c2ccnc3[nH]c(-c4cccc(CN(C)C)c4)cc23)c(-c2ccc(NC(=O)N(C)C)cc2)n1
# How it was run: as §1
# [11] = compound: CN(C)CC(=O)Nc1ccc2[nH]c(=O)c3ccccc3c2c1
# How it was run: as §1
# rosiglitazone = compound: CN(CCOC1=CC=C(C=C1)C[C@H]2C(=O)NC(=O)S2)C3=CC=CC=N3 (racemic) [rosiglitazone]
# How it was run: as §1
# [12] = compound: CN1C2=C(C3=C1C(=O)N(N=C3)CC4=CC(=CC=C4)N)SC(=C2)S(=O)C
# How it was run: as §1
# [13] = compound: CN1CCC(CNc2ccc3ncc(-c4cccc(OC(F)(F)F)c4)n3n2)CC1
# How it was run: as §1
# UniProt P53680, sequence (P53680 whole entry, looked up): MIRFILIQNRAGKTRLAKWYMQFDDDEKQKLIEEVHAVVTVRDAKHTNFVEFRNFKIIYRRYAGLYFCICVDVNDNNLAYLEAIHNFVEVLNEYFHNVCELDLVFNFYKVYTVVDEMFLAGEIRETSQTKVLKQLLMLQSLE
# UniProt P04114, sequence (P04114 whole entry, looked up): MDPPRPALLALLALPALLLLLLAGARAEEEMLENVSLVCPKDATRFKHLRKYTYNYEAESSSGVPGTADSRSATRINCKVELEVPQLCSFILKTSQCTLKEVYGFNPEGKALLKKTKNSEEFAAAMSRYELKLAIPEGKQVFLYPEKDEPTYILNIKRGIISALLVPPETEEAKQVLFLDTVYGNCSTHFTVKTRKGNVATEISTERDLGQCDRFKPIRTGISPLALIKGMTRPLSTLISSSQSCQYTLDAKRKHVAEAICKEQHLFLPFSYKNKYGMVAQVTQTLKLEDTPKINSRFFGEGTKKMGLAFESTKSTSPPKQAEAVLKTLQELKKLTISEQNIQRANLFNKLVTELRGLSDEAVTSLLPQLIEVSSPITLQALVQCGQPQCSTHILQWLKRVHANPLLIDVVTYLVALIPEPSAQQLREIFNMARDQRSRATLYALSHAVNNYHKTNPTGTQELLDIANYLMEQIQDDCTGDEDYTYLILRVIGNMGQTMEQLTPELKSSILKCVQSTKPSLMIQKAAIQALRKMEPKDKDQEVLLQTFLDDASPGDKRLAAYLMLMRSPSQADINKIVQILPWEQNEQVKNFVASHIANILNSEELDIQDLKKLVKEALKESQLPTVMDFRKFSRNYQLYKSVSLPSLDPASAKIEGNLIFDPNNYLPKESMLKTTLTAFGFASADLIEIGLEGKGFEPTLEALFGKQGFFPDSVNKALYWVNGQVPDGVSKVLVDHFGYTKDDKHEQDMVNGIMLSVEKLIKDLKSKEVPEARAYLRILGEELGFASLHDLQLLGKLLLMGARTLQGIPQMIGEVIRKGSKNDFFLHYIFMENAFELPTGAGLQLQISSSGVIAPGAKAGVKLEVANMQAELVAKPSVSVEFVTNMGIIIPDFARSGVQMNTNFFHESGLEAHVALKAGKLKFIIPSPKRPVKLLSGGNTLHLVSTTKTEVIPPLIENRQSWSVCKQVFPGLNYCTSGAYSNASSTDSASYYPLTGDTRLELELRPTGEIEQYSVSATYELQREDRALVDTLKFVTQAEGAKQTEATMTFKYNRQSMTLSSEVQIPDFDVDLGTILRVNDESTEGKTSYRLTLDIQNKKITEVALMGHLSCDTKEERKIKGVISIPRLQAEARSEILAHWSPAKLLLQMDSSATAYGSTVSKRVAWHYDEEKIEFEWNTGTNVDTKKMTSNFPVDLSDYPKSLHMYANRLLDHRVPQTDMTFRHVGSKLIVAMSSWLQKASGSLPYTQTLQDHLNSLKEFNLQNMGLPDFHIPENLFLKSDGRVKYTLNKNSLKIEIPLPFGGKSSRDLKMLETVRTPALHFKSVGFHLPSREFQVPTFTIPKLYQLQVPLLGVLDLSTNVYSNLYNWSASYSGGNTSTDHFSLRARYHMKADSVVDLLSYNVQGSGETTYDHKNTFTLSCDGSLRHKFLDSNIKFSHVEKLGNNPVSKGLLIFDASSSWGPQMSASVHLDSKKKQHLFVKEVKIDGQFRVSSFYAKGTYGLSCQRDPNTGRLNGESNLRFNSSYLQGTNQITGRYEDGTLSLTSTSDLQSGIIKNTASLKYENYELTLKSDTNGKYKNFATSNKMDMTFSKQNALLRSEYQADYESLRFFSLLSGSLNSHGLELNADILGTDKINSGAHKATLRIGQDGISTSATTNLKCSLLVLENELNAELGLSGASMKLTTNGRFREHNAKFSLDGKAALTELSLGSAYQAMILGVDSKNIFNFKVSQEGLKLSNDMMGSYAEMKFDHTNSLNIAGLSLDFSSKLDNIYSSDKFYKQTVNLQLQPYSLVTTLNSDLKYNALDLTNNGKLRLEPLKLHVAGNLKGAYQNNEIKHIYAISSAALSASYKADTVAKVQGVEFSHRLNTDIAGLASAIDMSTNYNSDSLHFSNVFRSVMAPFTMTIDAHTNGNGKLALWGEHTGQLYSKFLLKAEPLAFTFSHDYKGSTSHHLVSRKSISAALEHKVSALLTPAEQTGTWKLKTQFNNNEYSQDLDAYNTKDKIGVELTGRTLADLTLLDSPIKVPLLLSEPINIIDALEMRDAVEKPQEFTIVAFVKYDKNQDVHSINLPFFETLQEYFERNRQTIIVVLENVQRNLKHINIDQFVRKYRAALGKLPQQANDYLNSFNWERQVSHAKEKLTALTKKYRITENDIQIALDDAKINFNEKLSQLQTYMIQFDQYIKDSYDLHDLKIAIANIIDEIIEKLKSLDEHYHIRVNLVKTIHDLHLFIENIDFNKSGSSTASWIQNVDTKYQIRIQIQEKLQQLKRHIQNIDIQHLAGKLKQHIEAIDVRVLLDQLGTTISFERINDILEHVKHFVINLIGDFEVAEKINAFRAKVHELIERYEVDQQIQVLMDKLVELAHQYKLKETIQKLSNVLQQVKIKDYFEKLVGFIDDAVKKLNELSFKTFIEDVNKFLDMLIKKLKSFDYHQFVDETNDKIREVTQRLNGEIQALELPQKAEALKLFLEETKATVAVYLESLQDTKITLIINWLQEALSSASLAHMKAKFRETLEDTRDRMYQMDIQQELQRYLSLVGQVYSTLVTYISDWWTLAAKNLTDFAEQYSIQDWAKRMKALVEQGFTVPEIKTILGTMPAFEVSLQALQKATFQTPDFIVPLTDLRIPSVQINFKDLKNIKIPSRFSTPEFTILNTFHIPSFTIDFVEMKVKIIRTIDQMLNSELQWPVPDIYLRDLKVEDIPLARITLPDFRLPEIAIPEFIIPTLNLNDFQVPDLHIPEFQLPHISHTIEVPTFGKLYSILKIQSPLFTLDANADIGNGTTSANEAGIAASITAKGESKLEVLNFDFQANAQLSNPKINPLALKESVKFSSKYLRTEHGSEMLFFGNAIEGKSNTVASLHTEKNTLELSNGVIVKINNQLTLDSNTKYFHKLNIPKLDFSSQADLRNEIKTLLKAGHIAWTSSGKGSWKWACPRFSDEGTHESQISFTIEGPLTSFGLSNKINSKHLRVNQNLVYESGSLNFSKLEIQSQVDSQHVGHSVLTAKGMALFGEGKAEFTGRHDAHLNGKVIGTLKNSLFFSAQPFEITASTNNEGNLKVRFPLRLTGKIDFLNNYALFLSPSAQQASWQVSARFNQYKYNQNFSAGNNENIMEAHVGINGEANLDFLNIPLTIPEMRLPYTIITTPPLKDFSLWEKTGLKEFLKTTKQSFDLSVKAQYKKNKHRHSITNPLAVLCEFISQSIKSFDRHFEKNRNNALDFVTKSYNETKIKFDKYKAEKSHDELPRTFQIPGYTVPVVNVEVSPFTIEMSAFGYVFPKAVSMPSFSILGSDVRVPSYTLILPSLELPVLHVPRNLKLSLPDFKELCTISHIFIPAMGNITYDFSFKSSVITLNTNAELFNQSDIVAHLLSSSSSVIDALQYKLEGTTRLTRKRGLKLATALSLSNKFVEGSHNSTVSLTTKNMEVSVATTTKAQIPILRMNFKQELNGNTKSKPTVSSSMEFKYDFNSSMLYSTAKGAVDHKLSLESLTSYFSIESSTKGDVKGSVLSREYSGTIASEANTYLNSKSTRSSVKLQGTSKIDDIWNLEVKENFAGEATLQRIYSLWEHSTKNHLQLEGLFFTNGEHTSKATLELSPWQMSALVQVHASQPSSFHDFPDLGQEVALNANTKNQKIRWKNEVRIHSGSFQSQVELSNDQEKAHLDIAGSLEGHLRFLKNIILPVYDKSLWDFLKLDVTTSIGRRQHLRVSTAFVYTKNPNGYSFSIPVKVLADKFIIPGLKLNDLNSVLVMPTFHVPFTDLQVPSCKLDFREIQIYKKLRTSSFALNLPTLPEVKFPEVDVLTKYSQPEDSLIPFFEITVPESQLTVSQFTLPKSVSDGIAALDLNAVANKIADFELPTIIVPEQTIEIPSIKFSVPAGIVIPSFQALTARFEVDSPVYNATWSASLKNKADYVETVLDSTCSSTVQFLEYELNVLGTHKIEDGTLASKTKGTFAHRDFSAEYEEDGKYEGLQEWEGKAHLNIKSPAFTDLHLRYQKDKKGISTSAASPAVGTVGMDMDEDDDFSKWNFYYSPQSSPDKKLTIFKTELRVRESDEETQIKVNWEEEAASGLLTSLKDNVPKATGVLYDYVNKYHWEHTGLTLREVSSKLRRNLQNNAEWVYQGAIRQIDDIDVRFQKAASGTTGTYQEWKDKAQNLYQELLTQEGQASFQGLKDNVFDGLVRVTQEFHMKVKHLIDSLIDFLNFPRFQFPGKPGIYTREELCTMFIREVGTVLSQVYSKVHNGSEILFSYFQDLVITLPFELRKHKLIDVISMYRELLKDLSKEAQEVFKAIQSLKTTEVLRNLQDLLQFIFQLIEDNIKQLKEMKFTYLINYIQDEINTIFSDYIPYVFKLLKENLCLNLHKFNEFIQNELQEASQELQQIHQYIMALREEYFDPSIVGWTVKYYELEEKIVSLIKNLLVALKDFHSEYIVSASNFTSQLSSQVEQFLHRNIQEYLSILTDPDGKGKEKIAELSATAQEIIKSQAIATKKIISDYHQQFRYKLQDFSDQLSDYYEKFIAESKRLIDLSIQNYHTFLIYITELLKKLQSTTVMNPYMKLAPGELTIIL
# UniProt Q9Y6H3, sequence (Q9Y6H3 whole entry, looked up): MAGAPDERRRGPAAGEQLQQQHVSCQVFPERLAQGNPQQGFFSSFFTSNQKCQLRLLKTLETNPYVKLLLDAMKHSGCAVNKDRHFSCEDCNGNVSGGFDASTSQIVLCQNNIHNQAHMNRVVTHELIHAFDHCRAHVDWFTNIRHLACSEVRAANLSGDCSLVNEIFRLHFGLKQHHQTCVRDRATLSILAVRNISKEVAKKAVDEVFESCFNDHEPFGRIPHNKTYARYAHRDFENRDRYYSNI
# UniProt O00244, sequence (O00244 whole entry, looked up): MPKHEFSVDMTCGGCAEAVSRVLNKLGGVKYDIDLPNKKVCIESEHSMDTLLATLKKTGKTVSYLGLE
Target,log2 fold change [1],log2 fold change [2],log2 fold change [3],log2 fold change [4],log2 fold change (Nexturastat A),log2 fold change (vemurafenib),log2 fold change [5],log2 fold change [6],log2 fold change (givinostat),log2 fold change (barasertib),log2 fold change [7],log2 fold change (volasertib),log2 fold change [8],log2 fold change (epoxomicin),log2 fold change [9],log2 fold change [10],log2 fold change [11],log2 fold change (rosiglitazone),log2 fold change [12],log2 fold change [13]
AUP1 (UniProt Q9Y679),0.054,0.021,0.009,-0.005,-0.048,0.121,0.058,-0.056,0.028,0.06,-0.132,-0.253,0.032,0.046,-0.002,-0.028,0.089,0.12,0.014,-0.24 (active)
ANXA5 (UniProt P08758),0.057,-0.065,-0.01,0.068,-0.116,0.07,0.071,0.039,0.033,0.034,-0.084,-0.214 (active),0.04,0.068,0.002,-0.041,0.012,0.007,-0.04,-0.042
ANKRD29 (UniProt Q8N6D5),0.046,0.022,0.027,-0.035,0.371,-0.064,-0.031,-0.073,0.247,-0.124,-0.021,-0.27,-0.152,0,-0.137,-0.233,0.025,0.111,-0.039,-0.043
ATP23 (UniProt Q9Y6H3),0.027,-0.013,0.122,0.058,-0.172,0.021,-0.039,-0.031,-0.012,-0.049,-0.007,0.004,-0.078,0.016,0.059,0.055,-0.045,-0.011,-0.087,-0.478 (active)
ATP6V1C1 (UniProt P21283),0.004,-0.037,-0.024,-0.033,0.131,-0.018,0.057,0.026,0.031,0.062,0.027,-0.196,0.066,0.064,-0.022,-0.282 (active),-0.008,0.032,0.069,0.377 (active)
ADPRHL2 (UniProt Q9NX46),0.022,-0.06,0.007,0.111,-0.077,0.126,0.076,-0.003,0.004,0.043,-0.027,0.071,-0.028,0.145,-0.05,-0.093,0.116,0.002,-0.042,0.133
ATOX1 (UniProt O00244),0.056,-0.065,0.275,0.239,-0.037,0.054,0.372,0.28,-0.072,-0.025,0.009,0,-0.015,0.107,0.016,-0.079,0.056,0.012,-0.023,0.094
AP2A1 (UniProt O95782),0.024,-0.016,0.004,0.084,0.048,0.009,0.03,-0.003,0.008,-0.028,0.076,-0.085,0.015,-0.011,0.022,-0.002,-0.041,-0.011,0.005,0
APOB (UniProt P04114),-0.039,0.134,0.146,0.032,-0.049,-0.006,0.095,-0.853 (active),0.074,-0.012,-0.235,-0.104,-0.227,-0.056,0.004,0.048,0.014,0.02,0.116,-0.354
B4GALT1 (UniProt P15291),-0.009,-0.027,0.002,-0.05,-0.022,0.035,0.012,-0.044,-0.113,-0.01,-0.324 (active),-0.571 (active),0.033,0.051,0.041,-0.048,-0.03,0.072,-0.081,-0.28 (active)
ARMC10 (UniProt Q8N2F6),0.03,-0.087,-0.019,-0.046,0.056,0.12,0.074,0.072,0.063,0.019,-0.062,-0.333 (active),0.075,0.022,-0.017,-0.008,0.062,0.015,0.002,-0.044
AP2S1 (UniProt P53680),0.009,-0.028,-0.036,0.037,-0.038,0.002,0.03,0.007,-0.015,-0.034,0.035,0.018,-0.024,-0.022,0.023,-0.008,-0.071,0.02,-0.005,0.037
BAIAP2 isoform 4 (UniProt Q9UQB8),0.034,–,–,–,–,–,–,–,–,–,–,–,–,–,–,–,–,–,–,–
AKAP8L (UniProt Q9ULX6),-0.124,-0.007,-0.092,0.005,0.054,0.069,0.067,0.02,0.004,0.047,-0.14,-0.394 (active),0.059,0.072,-0.074,-0.039,0.043,0.101,0.171,-0.25
ACAD9 (UniProt Q9H845),-0.022,0.007,0.007,-0.001,-0.061,0.053,-0.019,-0.009,-0.012,-0.011,0.03,0.024,-0.039,0.015,0.006,0.014,0.022,-0.016,-0.032,-0.002
ALDH6A1 (UniProt Q02252),-0.02,0.032,-0.039,0.044,-0.014,0.025,0.011,0.029,-0.017,-0.038,0.06,-0.011,-0.059,0,0.028,-0.06,-0.033,0.093,-0.068,-0.004

# — the supplement of paper PMC10849652
